Marburg entry inh: qHTS for inhibitors of binding or entry into cells for Marburg Virus. Marburg virus pseudotyped entry inhibition, cell reporter. Potency, µM (top dose mostly 37.8 µM), without a hit: top-dose activity change, negative = inhibition, actives largely listed as inhibitors. 300,000 tested, 1.8% active; calls by dose curve; tested in HEK293 cells; also: potency is read from the fitted curve at half-maximal effect
LASV entry inh: qHTS for Inhibitors of binding or entry into cells for Lassa Virus; Lassa virus pseudotype entry inhibition, cell reporter; Potency, µM (series often up to 37.9 µM), for inactives: top-dose activity change, negative = inhibition, actives largely listed as inhibitors; 300,000 tested, 1.2% active; calls by dose curve; tested in HEK293 cells; also: potency is read from the fitted curve at half-maximal effect; nearly all actives have a fitted effect of over 50% in size
HCMV inh: qHTS Assay for inhibitors of the human cytomegalovirus (HCMV); activity change, negative = inhibition, % at 57.5 µM; 410,000 tested, 4.5% active; HFF cells, HCMV-luciferase reporter, 72 h; stronger effect = lower value; in the data active = activity change below about -60%; inconclusive = no clear call, values can overlap the other calls; inactive = above about -39%
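Luciferase read-out from HCMV-luciferase-infected HFFs (MOI 1 PFU/cell) 72 h post infection at 37C; compounds added after 16 h cell attachment; activity normalized between buffer-only basal and Salinomycin (10uM) inhibitor controls.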
FMDV antiviral: High Throughput Screening for Foot and Mouth Disease Virus Antivirals. 410,000 tested, 1.2% active. AID 1159524, 2015. FMDV antiviral cell-based qHTS. Potency, µM (series often up to 57.9 µM), for the others: top-dose activity change, negative = inhibition, actives largely listed as inhibitors; calls by dose curve; tested in HEK293T cells; also: read-out not given here; potency is read from the fitted curve at half-maximal effect; nearly all actives have a fitted effect of over 45% in size
An asterisk follows results filed as active; ? = inconclusive; nt = no result given; [ ] = dose if it differs, or a comment. Hits are enriched below; roughly 6.2% of the tested compounds scored in any of these assays. % is scaled to controls: 0 for no effect and ±100 for the full control effect.

SMILES	Marburg entry inh	LASV entry inh	HCMV inh	FMDV antiviral
COc1ccc(Cl)cc1C(=O)Nc1nc2ccccc2[nH]1	?	?	1	11µM*
CCCCN1C(=O)/C(=C2/Sc3ccccc3N2C)S/C1=N\c1ncn[nH]1	nt	nt	-78*	-23%
Cc1ccc(C(C(=O)NC(C)(C)C)N(CCCN2CCOCC2)C(=O)c2ccc(-c3ccccc3)[nH]2)o1 (stereo not given)	-3%[46.1 µM]	12%	-74*	21%
CCN(CCn1cccn1)C(=O)CC1C(=O)NCCN1Cc1ccc(F)c(F)c1 (stereo not given)	0%	17%	-15	10%
COc1ccc(NC(=O)Nc2cc(C)cc(C)c2)cn1	8%[46.1 µM]	9%[46.1 µM]	-22	-3%
Cn1c(=O)[nH]c(=O)c2c1nc([N+](=O)[O-])n2Cc1ccccc1	?	?	-97*	7.9µM*
Cc1cc(C)cc(Nc2cc(C(=O)NCCCN(C)C3CCCCC3)c3ccccc3n2)c1	?	-27%[46.1 µM]	-99*	?
Nc1ccc(N=Nc2ccccc2O)c(N)c1	14%	-5%	79	37%
O=C(CCCO)NNc1c2ccccc2nc2ccccc12	8%[46.1 µM]	-5%	-21	-3%
Nc1cccc2c1C(=O)N(CCOc1ccccc1F)C2=O	?	2.8µM*	83	-44%
CCS(=O)(=O)c1nc2ccccc2n1Cc1ccccc1Cl	nt	nt	-67*	0%
CC(=O)Nc1nc2cc3c(cc2s1)OCCO3	nt	nt	81	5%
Cc1ccc(C(=O)NN=C2CCCCCC2)s1	nt	nt	?	40%
CCOc1ccc(C(=O)Nc2cccc(C(=O)O)c2C)cc1Cl	5.8µM*	9.2µM*	?	1.8µM*
CCc1nnc(NC(=O)Nc2ccc(Cl)cc2)s1	nt	nt	-40	7%
CC(C)c1ccc(NC(=O)c2ccc3c(c2)CCCN3S(C)(=O)=O)cc1	?	-24%[46.1 µM]	-74*	10µM*
CC(C)(C)OC(=O)N1CCC(c2c(C(=O)NCc3cccs3)cnn2-c2ccc(F)cc2F)CC1	nt	?	0	-24%
CSc1ccc(C2NN=C(c3ccccc3)S2)cc1 (stereo not given)	2.8µM*	6.3µM*	19	?
CCCC1=Nc2cc(C(=O)NCCc3ccc(OC)cc3OC)ccc2Sc2ccccc21	?	?	?	-12%
O=c1c2ccccc2nc(-c2ccco2)n1Cc1ccccc1	18%	0%	102	38%
Cn1cc(S(=O)(=O)N2CCc3ccccc32)cc1C(=O)NC(C)(C)C	nt	nt	-79*	?
COc1cc(NC(=O)C2CCN(S(=O)(=O)c3cccc4nonc34)CC2)cc(OC)c1	-18%	4%	22	?
CC(C)(C)CC(C)(C)NC(=O)C(C1CC1)N1C(=O)C(=O)c2ccccc21 (stereo not given)	nt	nt	22	nt
CC12CCC3(CC1CCC1OC12)OCCO3 (stereo not given)	0%	-5%[46.1 µM]	2	-23%
C[C@H](N)C(=O)N[C@@H](C)C(=O)N[C@@H](Cc1ccccc1)C(=O)CCl	nt	nt	nt	3%[97.4 µM]
SMILES	Marburg entry inh	LASV entry inh	HCMV inh	FMDV antiviral
CCCN1C(=O)C2(c3ccccc31)c1c(oc3ccccc3c1=O)C(=O)N2CCCOC(C)C (stereo not given)	-13%[46.1 µM]	13%[46.1 µM]	-36	5%
NC(=S)n1[nH]c(-c2ccc([N+](=O)[O-])cc2)c(N=Nc2cccc([N+](=O)[O-])c2)c1=O	?	?	-72*	?
COc1ccc(-n2c(C(C)n3nc(C)c([N+](=O)[O-])c3C)n[nH]c2=S)cc1 (stereo not given)	4%	3%	-16	0%
CCn1c(=S)sc2c(=O)n(-c3ccccc3)c(SC)nc21	-13%	-3%	-61*	18µM*
COc1ccc(-n2c(CN3CCN(c4ccc(F)cc4)CC3)nc3ccc([N+](=O)[O-])cc3c2=O)c(OC)c1	-21%[46.1 µM]	?	-92*	-8%
CC(C)(C)NC(=O)C[C@H]1C[C@H](C(=O)N2CCCCC2)[C@@]2(CCc3ccccc3)c3[nH]c4ccc(Cl)cc4c3CCN2C1=O	nt	nt	-6	-14%
O=C(NCc1ccccc1F)Nc1nnc([C@H]2C[C@H](O)[C@@H](CO)O2)s1	nt	nt	-93*	-9%
COc1cc(OC)cc(-c2oc(=O)c3cc(OC)c(OC)cc3c2C(F)(F)F)c1	nt	nt	-24	-27%
Cc1cc(C)c(C#N)c(SCc2cn3c(C)cccc3n2)n1	7%	0%	-63*	-17%
Cc1ccc(C)c(NC(=O)C(Sc2nc3ccc(C)cc3[nH]2)c2ccccc2)c1 (stereo not given)	8.9µM*	?	-74*	?
Cc1ccc(NC(=O)Cn2nc(C(=O)O)c3ccccc3c2=O)cc1S(=O)(=O)N1CCCCC1	-27%	3%	2	40µM*
COC(=O)[C@@]12C[C@@H](CC(=O)NCc3ccc(C)o3)C(=O)N(Cc3ccco3)C1=CCC(C)(C)C2	nt	nt	-14	-11%
